EWS-Fli block: inhibitors of EWS/Fli oncoprotein transcriptional activity; A673 NR0B1-luciferase reporter, viability-normalised; inhibition, % at 12.6 µM; 350,000 compounds, 0.67% hits;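 active means mean inhibition of at least 50% after viability correction, with every replicate also passing that limit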;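 further: firefly luciferase signal divided by Alamar Blue viability fluorescence both relative to DMSO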
PAX8 reporter: PAX8 transcriptional activity inhibition; RMG-I TPO-luciferase reporter, SteadyGlo, 24 h; inhibition, % at 12.6 µM; 360,000 compounds, 1.2% hits; AID 652154;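 active means mean replicate inhibition at least 60% with every replicate also reaching 60%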;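 further: luciferase light reporting Pax8 driven TPO promoter activity; plate controls were median of neutral control wells for no effect and mitoxantrone controls for full effect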
GAA850 FXN act: frataxin GAA850 promoter activation; activation, % at 6 µM; 360,000 compounds, 0.56% hits; HEK293 lucGAA850 FXN promoter luciferase reporter, 24 h; percent of 10 µM SAHA response;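 active means activation above the average of all compounds screened plus 3 SD, cutoff fixed separately per campaign, cut at about 7.5% in these data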;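 further: 0% = DMSO wells and 100% = 10 µM SAHA wells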
Env fusion inh: HIV envelope-mediated fusion inhibition. 360,000 compounds, 1.1% hits. AID 651610. HeLa-JRFL Env/CEM21 cell fusion, luciferase. inhibition, % at 12.3 µM;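 active means mean replicate inhibition score of at least 50 and every replicate individually at or above 50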;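 further: 0% = plate neutral controls and 100% = maraviroc near 300 nM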
CFTR F508del cor: CFTR F508del correction in bronchial cells; activity (quench increase), % at 7.58 µM; 350,000 compounds, 0.36% hits; CFBE cells, YFP halide quenching; stimulated with forskolin plus potentiator P3; % fluorescence drop versus neutral controls; AID 720511;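 active means mean added fluorescence quench of at least 8% versus neutral control, with both replicates also reaching 8%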;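 further: cells transiently co-express mutant CFTR-F508del with the halide-sensitive YFP; corrector assay measuring rescue of mutant channel to the surface after 24 h compound exposure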
Active calls of the source: *; ? = inconclusive; / = not tested or not shown; [ ] = dose if it differs, or a comment. Hits are enriched below; roughly 2.5% of the tested compounds scored in any of these assays.

SMILES	EWS-Fli block	PAX8 reporter	GAA850 FXN act	Env fusion inh	CFTR F508del cor
C[C@@H]1CN([C@H](C)CO)C(=O)c2cc(C#C[C@@H](C)O)cnc2O[C@@H]1CN(C)C(=O)c1ccncc1	-3	/	/	-15[16.7 µM]	-3
C[C@H](CO)N1C[C@H](C)[C@@H](CN(C)C(=O)Nc2ccc(C(F)(F)F)cc2)Oc2ccc(NC(=O)Nc3cccc4ccccc34)cc2CC1=O	2	/	/	8[16.7 µM]	2
Cc1ccc(C(=O)Nc2ccc3c(c2)CCC3)cc1	59*	10	-1	-87	/
COCCNC(=O)C[C@@H]1C=C[C@H](NS(=O)(=O)c2ccc(C)cc2)[C@@H](CO)O1	-1	0	/	3[16.7 µM]	2
CCOC(=O)C1(C)CCN1C(=O)c1ccccc1OC(F)(F)F (stereo not drawn)	-6	-6	-1	20	-2
Nc1cc(=O)[nH]c(SCCSc2cc(Cl)ccc2Cl)n1	5	3	1	69*	2
CN1CCN(C(=O)C[C@H]2CC[C@@H]3[C@@H](COc4ccc(NC(=O)c5cccs5)cc4C(=O)N3C)O2)CC1	2	6	/	-2[16.7 µM]	1
CCC(=O)NC(c1cc(Cl)c2cccnc2c1O)C1CC1 (stereo not drawn)	27	66*	-4	44	1
CO[C@@H]1CN(C)C(=O)c2cc(NC(=O)c3cnccn3)ccc2OC[C@@H](C)N(C(C)=O)C[C@@H]1C	1	3	/	/	1
O=C(Cc1cccs1)N(Cc1cccs1)C1(C(=O)NC2CCCC2)CCCCC1	/	9	0	?	/
O=C(c1ccccn1)N1C[C@H]2[C@@H](c3ccccc31)[C@H](CO)N2C(=O)Nc1ccccc1	6	1	/	/	-2
NC(=O)[C@H]1CC2(CC(c3cccc(NC(=O)COc4ccc(Cl)cc4)c3)=NO2)CN1C(=O)Cc1ccc([N+](=O)[O-])cc1 (stereo partly drawn)	13	76*	1	12	-2
CC(C)CC#Cc1ccc([C@@H]2[C@H](CO)N3CCCCN(C(=O)NC4CCCC4)C[C@@H]23)cc1	23	15	/	/	4
O=C(c1ccc2c(c1)OCO2)N(CC1CCCO1)C1(C(=O)NC2CCCCC2)CCCCC1 (stereo not drawn)	/	-4	4	135*	/
O=[N+]([O-])c1ccccc1C1Nc2cccc3cccc(c23)N1	/	22	2	-171	/
COc1ccc(/C=N/n2cnc3c([nH]c4ccc(F)cc43)c2=O)cc1CN1CCCC1	57*	11	-10	4	0
O=C(C[C@H]1C[C@@H]2c3cc(NC(=O)Nc4ccccc4F)ccc3O[C@@H]2[C@@H](CO)O1)NCc1ccc(Oc2ccccc2)cc1	-2	33	/	5[16.7 µM]	3
CS(=O)(=O)c1ccc2nc(NC(=O)CCS(=O)(=O)c3ccccc3)sc2c1	1	18	6	3	-1
CC(C)C[C@H](NC(=O)c1[nH]cnc1C(=O)N[C@@H](Cc1ccccc1)C(=O)OCc1ccccc1)C(=O)OC(C)(C)C	9	3	-1	44	0
CCS(=O)(=O)N1CCCCN2[C@H](CO)[C@H](c3ccc(C#Cc4ccccc4OC)cc3)[C@@H]2C1	/	-6	/	/	-3
CCC(C)(C)c1ccc(OCCCC[n+]2cccc(C)c2C)c(C(C)(C)CC)c1	?	98*	-7	99*	2
O=C(O)c1ccccc1CN1C[C@H]2O[C@H](CNS(=O)(=O)c3ccc(Cl)cc3)CC[C@H]21	8	6	/	-23[16.7 µM]	1
Nc1ccc(-c2nc3ccc(C(=O)O)cc3s2)cc1	84*	103*	-8	69*	/
Cc1ccc(C2NC(=O)c3ccccc3N2)c(C)c1 (stereo not drawn)	36	23	-5	-47	11*
Cc1cccc(S(=O)(=O)N2CC[C@@H]3[C@H](CO)N(C)c4ccc(-c5ccc(C#N)cc5)cc4[C@@H]32)c1	5	89*	/	/	5
SMILES	EWS-Fli block	PAX8 reporter	GAA850 FXN act	Env fusion inh	CFTR F508del cor
O=C(O)c1ccc(NC2=C/C(=N/S(=O)(=O)c3ccccc3)c3ccccc3C2=O)cc1	27	80*	1	?	/
Cc1ccc(S(=O)(=O)N2CCCOC2CNC(=O)C(=O)NCCC2=CCCCC2)cc1 (stereo not drawn)	/	17	2	60*	/
O=[N+]([O-])c1cc([N+](=O)[O-])c2cc3ccccc3nc2c1	72*	27	3	-46	-1
CN(C)CCCN(C(=O)COc1ccc(Cl)cc1)c1nc2cc3c(cc2s1)OCO3	61*	7	0	1	-2
CCCCCCCCN1C(=O)[C@H](CC(=O)N2CCCCC2)C[C@@]2(C(=O)OCC)CCCC=C12	13	-5	/	89*	-2
O=C1CC(c2ccc(F)cc2)CC2=C1C=Nc1ccccc1N2 (stereo not drawn)	2	21	-3	8	4
O=C(Nc1ccc(F)cc1)N[C@H]1CC[C@H](CCNC(=O)c2cc(Cl)cc(Cl)c2)O[C@H]1CO	2	87*	/	7[16.7 µM]	-4
CC1(C)CC(N2CCN(c3ccccc3)CC2)=CC(=[N+]2CCCC2)C1	/	/	1	81*	/
CO[C@@H]1CN(C)C(=O)c2cc(NC(=O)c3ccccc3)ccc2OC[C@H](C)N(CC2CC2)C[C@H]1C	8	-6	/	17[16.7 µM]	-2
C=C[C@@H](COC(C)=O)N(Cc1ccccc1[N+](=O)[O-])S(=O)(=O)c1ccc(Br)cc1	13	-10	/	-14[16.7 µM]	?
CCC(=O)Nc1ccc2c(c1)C(=O)N(C)C[C@@H](OC)[C@@H](C)CN(C(=O)CN1CCOCC1)[C@@H](C)CO2	-4	/	/	/	-2
O=C(Nc1ccccc1)N[C@H]1CC[C@@H](CCNS(=O)(=O)c2ccccc2F)O[C@H]1CO	0	0	/	-6[16.7 µM]	0
C[C@H]1CN([C@@H](C)CO)C(=O)c2cc(NC(=O)Nc3ccc4c(c3)OCO4)ccc2O[C@H]1CN(C)S(C)(=O)=O	1	/	/	/	-2
Cc1ccc2c(c1)[C@H]1[C@H](CO2)[C@H](c2ccccc2)[C@]2(C)C(=O)Nc3ccc(F)cc3C(=O)N12	56*	41	-9	20	-3
O=C1CC(c2ccccc2)CC2=C1C=Nc1ccccc1N2 (stereo not drawn)	12	9	-3	6	9.2*

Assay outcomes from PubChem.
